Reference: PubChem BioAssay AID720690 (Broad Institute, 2013)
Potency and affinity values are given separately. Activity calls are given as the source filed them.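 Rule for the calls: active = every repeat run showing a signal drop whose fitted half-maximal concentration is at most twice the top tested concentration; inconclusive = repeat runs disagree, or flat partial drop, or poor fit; inactive = the rest.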

Assay: general mammalian cell viability loss – activator set, cherry-pick, cytotoxicity control for miR-122 modulator project, dose response (AID 720690)
Conditions: HEK293T viability, CellTiter-Glo luminescence, 48 h; series mostly up to 26 µM
In the case of Cc1ccccc1-c1nc(CN2CCCC(C(=O)NCCCN3CCOCC3)C2)c(C)o1 (stereo not drawn), the outcome is reported as “inactive”. With CN1C(=O)c2cc(NC(=O)c3cccc(F)c3)ccc2OC[C@@H]2O[C@H](CC(=O)NC3CCC3)CC[C@@H]21 the outcome was “inactive”. With CN(c1ccccc1)S(=O)(=O)c1ccc(C(=O)Nc2cccc(S(=O)(=O)N3CCOCC3)c2)cc1 the outcome was “inactive”. For CCOc1cc(-c2nccc3cc(OC)c(OC)cc23)cc(OCC)c1OCC, the outcome was “inactive”. In the case of CC(=O)Nc1ccc2c(c1)C(=O)N(C)[C@@H]1CC[C@@H](CC(=O)NCc3ccc(Cl)cc3)O[C@H]1CO2, the outcome is reported as “inactive”. With COCCN(C[C@H]1[C@@H](c2ccccc2)[C@H](CO)N1C(=O)C1CCC1)C(C)=O the outcome was “inactive”. For COc1ccccc1C(=O)N1C[C@@H]2[C@H](c3ccccc31)[C@H](CO)N2CC1CCCC1, the outcome was “inactive”. With COCC(=O)N(C)C[C@H]1Oc2cc(-c3ccc(C#N)cc3)ccc2S(=O)(=O)N([C@@H](C)CO)C[C@H]1C the outcome was “inactive”. With CCC(=O)N1[C@H](CO)[C@H](c2ccccc2)[C@@H]1CN(C(C)C)S(C)(=O)=O the outcome was “inactive”. In the case of CC(C)OCCCNC(=O)c1ccncc1, the outcome is reported as “inactive”. With C[C@@H]1CN([C@@H](C)CO)C(=O)Cc2cc(NC(=O)Nc3ccc(C(F)(F)F)cc3)ccc2O[C@H]1CN(C)CC1CCCCC1 the outcome was “inactive”. For CCCNC(=O)Nc1ccc2c(c1)C(=O)N(C)[C@@H]1CC[C@@H](CC(=O)NCC3CCCCC3)O[C@@H]1CO2, the outcome was “inactive”. With COc1cccc(NC(=O)N2[C@H](CO)[C@@H](c3ccccc3)[C@H]2CNCC(C)C)c1 the outcome was “inactive”.
